Rows were chosen to be rich in hits. Some 5.9% of all compounds tested hit in one or more screens of this group.
Rtt109 HAT inh = blocks Candida albicans Rtt109/Vps75 acetyltransferase activity; purified Rtt109/Vps75, ThioGlo CoA-SH fluorescence, 4 h; Q5AAJ8; actives 0.16% (n = 330,000); inhibition, % at 34.9 µM;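 active = inhibition of at least 50% in every replicate; inconclusive = best replicate reaches 50% inhibition but some replicates fall short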
Target sequence (Q5AAJ8 whole entry, looked up): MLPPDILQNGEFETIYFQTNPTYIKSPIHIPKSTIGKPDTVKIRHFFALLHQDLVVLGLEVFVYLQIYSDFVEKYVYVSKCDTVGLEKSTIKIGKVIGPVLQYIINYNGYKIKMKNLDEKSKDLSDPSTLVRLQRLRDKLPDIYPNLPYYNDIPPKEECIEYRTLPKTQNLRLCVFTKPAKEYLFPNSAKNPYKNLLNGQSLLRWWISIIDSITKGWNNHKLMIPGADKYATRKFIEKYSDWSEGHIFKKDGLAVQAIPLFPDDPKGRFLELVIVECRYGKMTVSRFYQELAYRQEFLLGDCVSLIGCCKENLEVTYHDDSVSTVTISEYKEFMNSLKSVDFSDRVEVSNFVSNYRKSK
ALR inh = inhibitors of human sulfhydryl oxidase ALR; P55789; purified ALR, DTT oxidation, H2O2 HRP-luminol luminescence; inhibition, % (no concentration beside the values); actives 3.8% (n = 290,000);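 active = mean replicate inhibition above about 79%, with every replicate also reaching it, limit read from the data; inconclusive = only one of the two criteria met; inactive = mean below limit and not every replicate reaching it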
Target sequence (P55789 whole entry, looked up): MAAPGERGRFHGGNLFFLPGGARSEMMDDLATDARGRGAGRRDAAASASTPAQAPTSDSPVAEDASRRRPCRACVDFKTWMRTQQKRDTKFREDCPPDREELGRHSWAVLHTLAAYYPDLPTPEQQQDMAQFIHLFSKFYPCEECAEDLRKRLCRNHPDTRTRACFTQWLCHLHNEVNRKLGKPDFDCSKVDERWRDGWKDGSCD
PRMT1 FP inh = PRMT1 (human) inhibition, primary screen | recombinant PRMT1, activity-based probe fluorescence polarization | inhibition, % at 2.79 µM | actives 1.3% (n = 370,000);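 active = inhibition above about 21% made by adding two undisclosed values, limit read from the data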
LANA-H2B inh = blocks KSHV LANA binding to histone H2A/H2B. cell-free LANA-H2A/H2B peptide, fluorescence polarization. Q9QR71. inhibition, % (concentration not given with the values). actives 0.6% (n = 320,000); in the data active = inhibition mostly above about 10%, no sharp cut-off; inactive = mostly below about 6.7%
rCAG RNA binder = r(CAG) repeat RNA binding; inhibition, % at 3 µM; TO-PRO-1 dye displacement fluorescence; actives 1.3% (n = 370,000);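 active = inhibition above the plate cutoff, the mean of all test compounds on that plate plus 3 SD, cut at about 35% in these data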;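 note: 0% = DMSO alone and 100% = 100 µM mitoxantrone as full dye displacement; higher means more dye released from RNA so lower well fluorescence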
ABHD5-PLIN5 inh = ABHD5-PLIN5 protein interaction inhibition; Q00G26+Q8WTS1; AID 602281; actives 0.78% (n = 360,000); Split G. princeps luciferase complementation, luminescence, 4 h; inhibition, % at 4 µM;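 active = inhibition above the mean inhibition across every tested compound plus 3 SD, cut at about 22% in these data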;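 note: 0% = DMSO only wells and the 100% control is not disclosed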
* hit, by the source's call; ? = inconclusive; . = no result given; + = active, no number.

SMILES	Rtt109 HAT inh	ALR inh	PRMT1 FP inh	LANA-H2B inh	rCAG RNA binder	ABHD5-PLIN5 inh
COc1cccc(NC(=O)c2cc([N+](=O)[O-])ccc2NC(=O)CNCC2CCCO2)c1 (stereo not given)	2	100*	0	2	-1	9
COC(C(=O)N/N=C(\C)CC(=O)Nc1ccc(N(C)C)cc1)c1ccccc1 (stereo not given)	5	99*	-2	-1	2	-3
CC1CCN(c2nc3ccc(C(=O)O)cc3s2)CC1	11	5	0	0	1	5
COc1ccc(CCN2CC(C(=O)Nc3nnc(Cc4ccccc4)s3)CC2=O)cc1OC (stereo not given)	1	-6	-2	11*	1	1
Cc1cc(C)n2nc(C(=O)N3CCCC(Nc4ccc(C(C)C)cc4)C3)cc2n1 (stereo not given)	-6	97*	0	7	-2	-1
CCOc1ccccc1NC(=O)Cn1c(=O)c2ccccc2n(CC)c1=O	-6	6	-4	-3	-5	5
O=c1cc(-c2ccccc2)cc(-c2ccccc2)n1O	2	98*	-2	3	3	-2
CCCCNC(=O)C(NC(=O)c1ccc2ccccc2c1)C(=O)c1ccccc1 (stereo not given)	.	.	-9	.	3	-9
Cc1cccc(NC(=S)NNC(=O)c2ccc(Br)o2)c1	-4	94*	-3	-1	12	-7
O=C(NCc1nnnn1-c1ccc(F)cc1)C(=O)c1c[nH]c2ccccc12	.	.	-1	.	5	-4
CCOc1ccc(-n2c(SCC(=O)Nc3ccc(Oc4ccccc4)cc3)nnc2-c2ccncc2)cc1	.	.	3	.	13	.
COC(=O)[C@@H]1C[C@]2(OC(=O)c3ccccc3)C=CC(=O)C[C@@H]2N1C(=O)OCc1ccccc1	-2	23	-1	-5	-8	45*
O=C1CCCCN1CCC(=O)N1CCCC(N2CCN(c3ccccc3)CC2)C1 (stereo not given)	-1	93*	-2	1	-1	-3
CCc1ccc(NC(=O)CSc2nc(O)cc(=O)n2C2CCCC2)cc1	-5	99*	0	1	12	-7
N#Cc1c(SCC(=O)Nc2cccc(F)c2)sc2c(O)cc(=O)[nH]c12	0	99*	20	-4	61*	4
CC(CCc1ccccc1)NS(=O)(=O)c1ccccc1F (stereo not given)	8	-2	1	2	-1	0
CCN(CC)c1ccc(NC(=O)CCCCCN2C(=O)c3ccccc3C2=O)cc1	-3	99*	10	3	-8	-10
CC(=O)N1CCN(C2=Nc3ccccc3Sc3ccccc32)CC1	.	.	0	.	0	.
CCOc1cc(/C=C2\NC(=O)NC2=O)cc([N+](=O)[O-])c1O	1	88*	-1	2	7	3
COc1ccc(C(C[N+](=O)[O-])C2(c3ccc(OC)c(OC)c3)C(=O)c3ccccc3C2=O)cc1 (stereo not given)	4	62	.	-8	.	84*
CN1CCN(c2ccc(Cl)cc2NC(=O)c2nn(-c3ccccc3)c(=O)c3ccccc23)CC1	4	.	-2	.	-1	2
COC(=O)c1cc(NC(=O)c2ccccc2F)cc(C(=O)OC)c1	0	-4	-8	22*	-3	2
O=C1C(Cl)=C(Nc2ccccc2O)C(=O)N1c1ccccc1	1	67	22*	3	9	5
COc1ccc(-c2c3c([nH]c(=S)c2C#N)CCC3)cc1	10	.	23*	.	16	-11
Cc1[nH]nc(SCC(=O)NCc2ccccc2)c1[N+](=O)[O-]	-4	.	0	.	2	4
SMILES	Rtt109 HAT inh	ALR inh	PRMT1 FP inh	LANA-H2B inh	rCAG RNA binder	ABHD5-PLIN5 inh
CC1CCc2c(sc(NC(=O)COC(=O)C3CCCO3)c2C#N)C1 (stereo not given)	-5	.	3	2	0	1
Cc1ccc(C(CCN(Cc2ccccc2)C(=O)c2ccco2)c2ccco2)cc1 (stereo not given)	5	1	10	-4	10	29*
CCCC(C)C(=O)NC1CCCCN(C)C1=O (stereo not given)	.	.	-2	.	3	.
CCOCCCn1c(=O)c2ccccc2n2c(=S)[nH]nc12	2	.	1	3	-3	4
COc1ccccc1N1CCN(C(=O)C(C)NC(=O)c2ccco2)CC1 (stereo not given)	-9	50	-1	-5	3	-2
COc1ccc(N2CCN(c3cc(C(=O)Nc4cc(OC)c(OC)c(OC)c4)ncn3)CC2)cc1OC	.	.	-1	.	7	-4
O=C(CSC1=NCCS1)Nc1ccccc1F	-14	99*	22*	-8	3	-12
CCOc1ccccc1N1CCN(C(=O)[C@@H]2CCCN2C2=NS(=O)(=O)c3ccccc32)CC1	5	97*	4	13	1	-8
COc1cccc(C(c2c(O)nc(SC)n(C)c2=O)c2c(O)nc(SC)n(C)c2=O)c1	-2	3	1	-1	3	0
C[C@@H]1COc2cc(Br)ccc2S(=O)(=O)N1Cc1cn(Cc2ccccc2)nn1	.	.	1	.	3	.
Cc1ccc(NC(=O)C2CC(=O)n3c(nc4ccccc43)N2)cc1Cl (stereo not given)	-1	-3	-6	-1	3	5
CCOC(=O)CC[C@@H]1CC[C@]2(CCCN(C(=O)c3ccno3)C2)O1	.	.	4	.	0	.
O=C(NCc1ccc2c(c1)OCO2)c1ccc(Br)cc1	-1	-3	0	3	-2	0
COc1cccc(CN(C)C(=O)c2ccc(S(=O)(=O)Nc3ccccc3C)cc2)c1OC	.	.	0	.	6	-5
CCOC(=O)[C@@]12CN(C(=O)OC(C)(C)C)CC=C1N(Cc1ccc(OC)cc1)C(=O)[C@H]2CC(=O)N1CCCC1	.	.	5	.	2	.
COCCN1C(=O)C2=C(C1=O)C1N(C)c3ccccc3[C@@]13C[C@@H](CO)N(C(C)=O)C3=N2 (stereo not given in full)	.	.	1	.	2	.
COc1cccc(CNCC(=O)Nc2ccc(N3CCOCC3)cc2)c1	.	99*	1	-3	-7	1
O=C(COc1ccc(Cl)cc1)NNC(=O)c1ccncc1	3	.	1	39*	1	-6
CCOC(=O)C1CCCN(C(=O)Cn2sc3nc(C)cc(C)c3c2=O)C1 (stereo not given)	-1	35	.	-5	.	64*
CCCN1CCN(C(=O)Cn2nc(C)n3c(cc4c(OC)cccc43)c2=O)CC1	-3	.	-1	.	-7	-3
Cc1cccc(C)c1N1C(=O)c2ccccc2NC(=O)C1C(=O)NCCc1ccccc1 (stereo not given)	.	.	0	.	2	1
CN(c1ccc(NC(=O)CCc2cn(Cc3ccc(Br)cc3)c3ccccc23)cc1)c1ccccn1	.	.	2	.	15	.

Screening results (PubChem)
